The text below walks through data of PubChem BioAssay (NCI).

Compounds without any hit were thinned out: in the full panel of roughly 83,000, 20% have a hit.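 Treatment: one concentration, 48 hours, 96-well format. Scoring: percent growth, with anything below 10 considered active.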 Unmarked numbers belong to inactive results. Active and inactive are the calls of the source.

Holding throughout (assay): NCI-60 one-dose screen, 48 h (100 = growth as untreated, 0 = no growth, -100 = all killed)
Common to all, as to conditions: 10 µM unless noted

Test [1] concerns NCI-H23 lung.
Test [2] concerns NCI-H226 lung.
Test [3] has as its system NCI-H322M lung.
Test [4] relates to HOP-62 NSCLC.
The test system of test [5] is NCI-H460 lung.
The subject of test [6] is A549/ATCC NSCLC.
Test [7] has as its system 786-0 renal.
Test [8] has as its system COLO 205 colon.
Test [9] deals with DU-145 prostate.
The subject of test [10] is K-562 leukemia.
Test [11] relates to MALME-3M melanoma.
In test [12] the test system is MDA-MB-231 breast.
For test [13], the system named is SF-268 CNS.
Test [14] concerns SF-295 CNS.
Test [15] has as its system SF-539 CNS.
Test [16] has as its system UACC-257 melanoma.
In test [17] the test system is M14 melanoma.
Test [18] has as its system RXF 393 renal.

For `COc1cc(/C(=C2/O[C@@H]([C@H]3COC(C)(C)O3)[C@H]3OC(C)(C)O[C@@H]23)c2ccc3c(c2)OCO3)cc(OC)c1OC`, the growth is 54% in [1]; 102% in test [2]; 85.3% in [3]; 63.5% in test [4]; 57.3% in test [5]; -14% (active) in test [6]. In addition, the growth was -6.92% (active) in test [7]; 108% in [8]; 60.2% in test [9]; 40.8% in test [10]; 29.1% in [11]; 21.9% in test [12]. For the same compound, the growth in test [13] is 72%; in [14] it was 76.1%; in test [15], 25.2%; in test [16], 58.8%; in test [17] it was 93.7%.

On to `CC[C@@H](C)/C=C(C)/C=C/C(=O)c1c(O)c(-c2ccc(OC(=O)[C@@]34CC[C@@](C)(C(=O)O3)C4(C)C)cc2)cn(O)c1=O`, for which the growth is 21.8% in test [1]; 36.8% in test [2]; -4.05% (active) in [3]; 21% in test [4]; -7.48% (active) in test [5]; 43.6% in test [6]. For the same compound, the growth in [7] is -31.8% (active); in [8], 112%; in test [9], 10.8%; in test [12], 36.7%; in test [18], 31.6%; in test [13], -1.52% (active). The growth was -9.51% (active) in [14], 16.7% in test [15], 2.75% (active) in test [16] and -35.8% (active) in test [17].

On to `CC(=O)CC(=O)OC/C=C(/C)CCC=C(C)C`, for which the growth in test [1] is 103%; in test [2] it was 101%; in test [3], 118%; in test [4] it was 107%; in test [5], 109%; in [6] it was 105%. The growth in [7] is 104%; in test [8] it was 109%; in test [9], 111%; in test [10], 108%; in test [11], 121%; in test [12] it was 109%. The growth is 98% in [18]; 106% in test [13]; 97% in test [15]; 106% in test [16]; 101% in [17].

Regarding `COC(=O)[C@H](Cc1cn(C)cn1)NC(=O)[C@H](Cc1c[nH]c2ccccc12)NC(=O)Nc1cc(C(F)(F)F)cc(C(F)(F)F)c1`, the growth in test [1] was -72.4% [100 µM] (active); in test [2], -47.9% [100 µM] (active); in test [3], -41.9% [100 µM] (active); in test [4], -92% [100 µM] (active); in test [5], -25.8% [100 µM] (active); in test [6], -50.8% [100 µM] (active). Moreover, the growth in [7] is -83.8% [100 µM] (active); in [8], -77.1% [100 µM] (active); in test [9], -88.1% [100 µM] (active); in [10], -59.3% [100 µM] (active); in test [11], -70.2% [100 µM] (active); in test [12], -92.4% [100 µM] (active). Also, the growth is -81.2% [100 µM] (active) in test [18]; -79.9% [100 µM] (active) in [13]; -69.1% [100 µM] (active) in test [15]; -67.6% [100 µM] (active) in [16]; -83.8% [100 µM] (active) in test [17].

Take `O=C(O)COc1ccc([N+](=O)[O-])cc1Cl`: the growth in test [1] was 108%; in [2], 108%; in test [3], 99.8%; in test [4], 90.5%; in test [5] it was 108%; in test [6], 100%. The growth in test [7] is 98.7%; in test [8], 110%; in test [9] it was 118%; in test [10] it was 99.5%; in test [11], 107%; in test [12], 115%. Also, the growth in test [18] is 108%; in test [13], 109%; in [15] it was 98%; in [16], 91.6%; in test [17], 107%.

Take `COC(=O)CC(=O)C(=O)OC`: the growth in test [1] was 103%; in test [2], 97.7%; in [3], 107%; in test [4], 103%; in test [5], 104%; in test [6], 104%. For the same compound, the growth in test [7] is 95.2%; in test [8], 114%; in test [9], 108%; in test [10] it was 101%; in test [11], 107%; in test [12] it was 115%. Further, the growth in [18] was 104%; in test [13], 97.4%; in [15], 102%; in test [16], 102%; in [17], 100%.

For the compound `NC(CSC(c1ccccc1)(c1ccccc1)c1ccccc1)C(=O)NCC(=O)O` (stereo not given), the growth in test [1] was 86.3%; in test [2] it was 99.6%; in test [3] it was 47.9%; in test [4], 80%; in test [5], 95.2%; in test [6], 86.8%. Also, the growth in [7] is 71.3%; in test [8], 16.6%; in test [9], 111%; in [10] it was 54.2%; in [11], 52.9%; in [12] it was 61.2%. In addition, the growth in [18] is 22.6%; in test [13], 67.3%; in test [15] it was 21.3%; in test [16] it was 54.9%; in test [17] it was 44.6%.

`C[C@]12CC[C@H]3[C@@H](CC[C@H]4C[C@@H](O)CC[C@@]43C)[C@@H]1CC(=O)C2`: the growth was 99.9% in test [1]; 100% in test [2]; 106% in test [3]; 96.8% in test [4]; 103% in [5]; 100% in test [6]. The growth in test [7] was 107%; in test [8], 101%; in test [9], 107%; in test [10], 94.1%; in [11], 163%; in test [12], 112%. Moreover, the growth in test [18] was 118%; in test [13], 97.9%; in test [15] it was 92.7%; in test [16], 104%; in test [17], 108%.
